Assay [1] has as its target Cytochrome P450 2C19 (Homo sapiens) (UniProt P33261). Kind of assay: NVS_ADME_hCYP2C19: NovaScreen (NVS) CYP450-related Enzyme Activity (ADME) Assay for human CYP2C19 (AID 2283113).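 Further: potency for inhibition seen as loss of fluorescent signal.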 An outline of the steps:
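Cell-free assay of recombinant human CYP2C19 expressed in insect cells, with a fluorogenic substrate; fluorescence intensity read 1 hour after dosing. Loss of signal relative to acetonitrile negative control indicates inhibition. Primary screen at 10 uM in duplicate, then concentration series.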

Assay [2] has as its target rat CYP2C11, Cyp2c11 (gene 29277) (UniProt P08683). In words: NVS_ADME_rCYP2C11: NovaScreen (NVS) CYP450-related Enzyme Activity (ADME) Assay for rat CYP2C11 (AID 2283118). A digest of the protocol:
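Cell-free recombinant rat enzyme with fluorescent substrate; readout 0.33 h after dosing, loss of signal versus acetonitrile control. Initial duplicate single-point at 10 uM; actives rerun in concentration series.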

A further assay relates to rat CYP2C6, gene 293989. Kind of assay: NVS_ADME_rCYP2C6: NovaScreen (NVS) CYP450-related Enzyme Activity (ADME) Assay for rat CYP2C6 (AID 2283120). An outline of the steps:
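Cell-free recombinant rat CYP2C6 with fluorogenic substrate, read by fluorescence 1 h after dosing; acetonitrile as negative control. Primary screen at 10 uM in duplicate, actives then in concentration-response up to 20 uM.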

For assay [3], the target named is rat CYP3A2, Cyp3a2 (gene 266682) (UniProt P05183). Kind of assay: NVS_ADME_rCYP3A2: NovaScreen (NVS) CYP450-related Enzyme Activity (ADME) Assay for rat CYP3A2 (AID 2283128). An outline of the steps:
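Cell-free rat CYP3A2 enzyme assay with fluorescent substrate, read 0.5 h after dosing. Primary duplicate screen at 10 uM; actives run in concentration-response up to 20 uM, relative to acetonitrile baseline.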

Assay [4] deals with human CYP2C9, CYP2C9 (gene 1559) (UniProt P11712). Kind of assay: NVS_ADME_hCYP2C9: NovaScreen (NVS) CYP450-related Enzyme Activity (ADME) Assay for human CYP2C9 (AID 2283108). A digest of the protocol: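 Fluorescence readout of CYP2C9 activity (SF9-expressed human enzyme) at 0.75 h. The primary screen used 10 uM in duplicate, with concentration-response follow-up for actives; acetonitrile was the negative control.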

Another assay has as its target Caspase-1 (Homo sapiens) (UniProt P29466). Kind of assay: NVS_ENZ_hCASP1: NovaScreen (NVS) Enzymatic Assay for human Caspase 1 (CASP1) (AID 2283132). A digest of the protocol:
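Cell-free enzymatic assay with E. coli-expressed recombinant protein; fluorescence intensity read 1 hour after dosing. Single-concentration duplicate screen at 25 uM, then concentration-response up to 50 uM; activity fitted relative to DMSO, loss of signal meaning inhibition.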

The target in assay [5] is Cytochrome P450 3A4 (Homo sapiens) (UniProt P08684). Kind of assay: NVS_ADME_hCYP3A4: NovaScreen (NVS) CYP450-related Enzyme Activity (ADME) Assay for human CYP3A4 (AID 2283110). An outline of the steps: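 Compounds were first screened in duplicate at 10 uM against recombinant CYP3A4 produced in insect cells, then actives were run in concentration series. Enzyme activity was measured by fluorescence after 0.33 hour, with acetonitrile as baseline.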

The next assay has as its system rat CYP2B1, gene 24300. Kind of assay: NVS_ADME_rCYP2B1: NovaScreen (NVS) CYP450-related Enzyme Activity (ADME) Assay for rat CYP2B1 (AID 2283117). An outline of the steps: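 Recombinant rat CYP2B1 with fluorogenic substrate, read at 0.75 h. Primary screen in duplicate at 10 uM; compounds meeting threshold (e.g., 30% inhibition) re-run in concentration-response up to 20 uM. Fitted against acetonitrile control.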

The target in assay [6] is rat CYP2C12, Cyp2c12 (gene 25011) (UniProt P11510). Kind of assay: NVS_ADME_rCYP2C12: NovaScreen (NVS) CYP450-related Enzyme Activity (ADME) Assay for rat CYP2C12 (AID 2283119). An outline of the steps: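 Cell-free recombinant rat CYP2C12 activity read by fluorescence 0.5 h after dosing; loss of signal versus acetonitrile control. Primary screen in duplicate at 10 uM; actives then run in concentration-response format.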

The target of assay [7] is human Acetylcholinesterase (AChE), ACHE (gene 43) (UniProt P22303). In words: NVS_ENZ_hAChE: NovaScreen (NVS) Enzymatic Assay for human Acetylcholinesterase (AChE) (AID 2283129). An outline of the steps:
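Cell-free colorimetric enzyme-activity assay; compounds read 0.33 hour after dosing, loss of signal vs DMSO baseline. Primary screen in duplicate at 25 uM single concentration, with active compounds retested in concentration series.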

The target of assay [8] is human Caspase 10 (CASP10), CASP10 (gene 843) (UniProt Q92851). In words: NVS_ENZ_hCASP10: NovaScreen (NVS) Enzymatic Assay for human Caspase 10 (CASP10) (AID 2283133). A digest of the protocol:
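Recombinant human caspase-10 from E. coli, cell-free fluorogenic substrate assay read 1 h after dosing. Primary duplicate screen at 25 uM; hits (e.g. ≥30% inhibition) run singly in concentration-response up to 50 uM, normalised to DMSO.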

The target of assay [9] is human AMP-activated Protein Kinase, alpha 1 (AMPKa1), PRKAA1 (gene 5562) (UniProt Q13131). In words: NVS_ENZ_hAMPKa1: NovaScreen (NVS) Enzymatic Assay for human AMP-activated Protein Kinase, alpha 1 (AMPKa1) (AID 2283130). An outline of the steps: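 Recombinant human AMPKα1 activity was measured cell-free by fluorescent substrate conversion with electrophoretic mobility-shift separation, 1 h after dosing. Duplicate single-point screening was at 25 uM; actives (≥30% inhibition) were retested in concentration-response up to 50 uM.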

Where “and” joins values, the source holds several entries; their conditions need not be identical. Identical values can stand only once. Records with an inconclusive call do not appear. Calls of active or inactive are those of the source. How the source made its calls: active means hit-call score of the fitted dose curve at least 0.9, where 1 is the maximum; inconclusive means response in the unintended direction; inactive means score below 0.9.

rat CYP3A2, Cyp3a2 (gene 266682), sequence (P05183 whole entry, looked up): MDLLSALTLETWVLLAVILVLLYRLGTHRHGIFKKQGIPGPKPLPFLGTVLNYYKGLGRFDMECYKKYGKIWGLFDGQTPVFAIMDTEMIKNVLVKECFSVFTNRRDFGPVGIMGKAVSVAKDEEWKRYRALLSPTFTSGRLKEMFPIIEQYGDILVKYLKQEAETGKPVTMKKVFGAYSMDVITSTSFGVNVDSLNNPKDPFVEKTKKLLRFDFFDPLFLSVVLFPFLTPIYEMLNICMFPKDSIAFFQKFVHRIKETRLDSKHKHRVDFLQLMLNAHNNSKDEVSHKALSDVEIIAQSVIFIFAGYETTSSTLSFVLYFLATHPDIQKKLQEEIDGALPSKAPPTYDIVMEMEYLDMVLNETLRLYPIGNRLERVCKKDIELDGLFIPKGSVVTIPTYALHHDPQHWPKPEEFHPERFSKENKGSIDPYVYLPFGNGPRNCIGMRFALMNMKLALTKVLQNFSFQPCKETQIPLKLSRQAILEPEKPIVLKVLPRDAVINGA
rat CYP2C11, Cyp2c11 (gene 29277), sequence (P08683 whole entry, looked up): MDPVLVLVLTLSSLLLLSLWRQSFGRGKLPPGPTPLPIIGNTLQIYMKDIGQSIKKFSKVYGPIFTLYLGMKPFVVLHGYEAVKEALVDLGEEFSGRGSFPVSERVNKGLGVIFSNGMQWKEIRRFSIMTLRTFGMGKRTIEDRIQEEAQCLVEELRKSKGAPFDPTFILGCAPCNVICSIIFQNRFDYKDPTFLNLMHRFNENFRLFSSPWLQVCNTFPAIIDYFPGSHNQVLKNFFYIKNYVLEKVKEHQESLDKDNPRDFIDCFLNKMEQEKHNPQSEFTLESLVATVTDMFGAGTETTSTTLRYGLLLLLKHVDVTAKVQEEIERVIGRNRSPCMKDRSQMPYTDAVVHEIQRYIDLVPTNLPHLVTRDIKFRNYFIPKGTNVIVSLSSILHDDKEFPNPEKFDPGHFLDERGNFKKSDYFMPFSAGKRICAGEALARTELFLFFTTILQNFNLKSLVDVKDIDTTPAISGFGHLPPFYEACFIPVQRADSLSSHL
human Acetylcholinesterase (AChE), ACHE (gene 43), sequence (P22303 whole entry, looked up): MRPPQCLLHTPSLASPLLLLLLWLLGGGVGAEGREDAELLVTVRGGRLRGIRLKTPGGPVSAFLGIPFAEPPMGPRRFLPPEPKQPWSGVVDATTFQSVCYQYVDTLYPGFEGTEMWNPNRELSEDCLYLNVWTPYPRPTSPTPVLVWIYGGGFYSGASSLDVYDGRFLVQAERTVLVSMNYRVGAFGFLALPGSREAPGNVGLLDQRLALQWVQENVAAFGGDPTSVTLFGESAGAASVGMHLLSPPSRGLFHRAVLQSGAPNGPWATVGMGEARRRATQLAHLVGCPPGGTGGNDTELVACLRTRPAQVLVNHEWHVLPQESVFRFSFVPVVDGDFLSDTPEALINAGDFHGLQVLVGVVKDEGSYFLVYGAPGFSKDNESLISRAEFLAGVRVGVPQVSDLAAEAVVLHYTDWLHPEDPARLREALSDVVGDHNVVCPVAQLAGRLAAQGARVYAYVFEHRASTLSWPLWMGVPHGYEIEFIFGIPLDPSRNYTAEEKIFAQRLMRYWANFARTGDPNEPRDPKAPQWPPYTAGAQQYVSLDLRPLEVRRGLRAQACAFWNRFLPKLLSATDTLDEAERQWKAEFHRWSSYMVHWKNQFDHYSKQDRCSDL
human CYP2C9, CYP2C9 (gene 1559), sequence (P11712 whole entry, looked up): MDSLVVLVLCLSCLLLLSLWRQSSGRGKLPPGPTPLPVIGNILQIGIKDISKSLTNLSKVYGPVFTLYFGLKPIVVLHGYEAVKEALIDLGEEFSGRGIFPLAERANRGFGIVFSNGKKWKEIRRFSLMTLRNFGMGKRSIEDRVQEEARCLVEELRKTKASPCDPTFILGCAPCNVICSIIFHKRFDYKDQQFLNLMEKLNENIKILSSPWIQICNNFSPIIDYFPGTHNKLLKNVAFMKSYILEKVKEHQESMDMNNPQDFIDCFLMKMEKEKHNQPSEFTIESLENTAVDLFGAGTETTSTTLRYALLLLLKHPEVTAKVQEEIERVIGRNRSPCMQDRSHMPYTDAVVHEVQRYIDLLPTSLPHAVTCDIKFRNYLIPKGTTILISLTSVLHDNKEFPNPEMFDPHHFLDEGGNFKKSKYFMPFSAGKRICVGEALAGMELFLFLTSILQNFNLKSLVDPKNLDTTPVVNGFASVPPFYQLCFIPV
Cytochrome P450 3A4 (Homo sapiens), sequence (P08684 whole entry, looked up): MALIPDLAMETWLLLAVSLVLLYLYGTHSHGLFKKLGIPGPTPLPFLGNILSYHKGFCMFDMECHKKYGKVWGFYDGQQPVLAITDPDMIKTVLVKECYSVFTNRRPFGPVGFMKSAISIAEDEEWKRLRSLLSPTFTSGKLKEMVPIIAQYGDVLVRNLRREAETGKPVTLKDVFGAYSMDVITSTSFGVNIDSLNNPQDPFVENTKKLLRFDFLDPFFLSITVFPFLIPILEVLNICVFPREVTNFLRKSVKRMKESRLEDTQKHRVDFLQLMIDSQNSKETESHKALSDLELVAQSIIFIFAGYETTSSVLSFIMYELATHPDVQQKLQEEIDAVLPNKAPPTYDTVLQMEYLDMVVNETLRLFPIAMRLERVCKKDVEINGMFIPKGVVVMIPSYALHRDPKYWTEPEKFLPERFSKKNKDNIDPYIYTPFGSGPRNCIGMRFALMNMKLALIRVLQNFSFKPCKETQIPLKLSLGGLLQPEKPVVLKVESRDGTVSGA
human AMP-activated Protein Kinase, alpha 1 (AMPKa1), PRKAA1 (gene 5562), sequence (Q13131 whole entry, looked up): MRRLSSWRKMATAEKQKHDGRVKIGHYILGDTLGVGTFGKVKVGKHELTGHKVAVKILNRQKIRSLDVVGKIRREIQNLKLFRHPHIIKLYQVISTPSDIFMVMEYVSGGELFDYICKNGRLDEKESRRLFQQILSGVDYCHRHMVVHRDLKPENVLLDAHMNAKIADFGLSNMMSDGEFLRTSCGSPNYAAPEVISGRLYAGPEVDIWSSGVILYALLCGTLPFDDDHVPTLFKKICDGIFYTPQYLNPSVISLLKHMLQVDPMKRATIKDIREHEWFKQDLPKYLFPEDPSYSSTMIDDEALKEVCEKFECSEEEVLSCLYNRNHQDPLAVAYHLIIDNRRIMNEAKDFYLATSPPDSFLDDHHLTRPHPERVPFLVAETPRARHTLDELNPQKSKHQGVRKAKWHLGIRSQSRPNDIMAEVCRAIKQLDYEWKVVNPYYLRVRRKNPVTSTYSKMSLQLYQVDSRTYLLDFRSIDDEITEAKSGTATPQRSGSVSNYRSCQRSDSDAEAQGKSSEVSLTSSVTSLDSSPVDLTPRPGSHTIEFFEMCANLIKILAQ
human Caspase 10 (CASP10), CASP10 (gene 843), sequence (Q92851 whole entry, looked up): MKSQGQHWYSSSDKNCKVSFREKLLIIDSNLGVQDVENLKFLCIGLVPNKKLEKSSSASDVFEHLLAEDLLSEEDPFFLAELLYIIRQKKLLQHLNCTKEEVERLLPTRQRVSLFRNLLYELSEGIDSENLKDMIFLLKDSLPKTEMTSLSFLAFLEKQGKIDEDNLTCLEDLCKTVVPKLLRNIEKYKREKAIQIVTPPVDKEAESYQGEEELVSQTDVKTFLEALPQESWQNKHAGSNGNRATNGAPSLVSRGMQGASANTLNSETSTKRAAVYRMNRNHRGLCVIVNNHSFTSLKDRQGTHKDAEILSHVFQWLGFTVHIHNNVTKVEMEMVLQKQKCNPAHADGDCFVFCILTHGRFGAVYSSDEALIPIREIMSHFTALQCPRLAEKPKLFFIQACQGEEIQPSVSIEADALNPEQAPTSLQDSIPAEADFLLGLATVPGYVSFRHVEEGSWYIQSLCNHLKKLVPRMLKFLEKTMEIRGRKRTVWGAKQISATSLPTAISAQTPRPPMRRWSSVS
rat CYP2C12, Cyp2c12 (gene 25011), sequence (P11510 whole entry, looked up): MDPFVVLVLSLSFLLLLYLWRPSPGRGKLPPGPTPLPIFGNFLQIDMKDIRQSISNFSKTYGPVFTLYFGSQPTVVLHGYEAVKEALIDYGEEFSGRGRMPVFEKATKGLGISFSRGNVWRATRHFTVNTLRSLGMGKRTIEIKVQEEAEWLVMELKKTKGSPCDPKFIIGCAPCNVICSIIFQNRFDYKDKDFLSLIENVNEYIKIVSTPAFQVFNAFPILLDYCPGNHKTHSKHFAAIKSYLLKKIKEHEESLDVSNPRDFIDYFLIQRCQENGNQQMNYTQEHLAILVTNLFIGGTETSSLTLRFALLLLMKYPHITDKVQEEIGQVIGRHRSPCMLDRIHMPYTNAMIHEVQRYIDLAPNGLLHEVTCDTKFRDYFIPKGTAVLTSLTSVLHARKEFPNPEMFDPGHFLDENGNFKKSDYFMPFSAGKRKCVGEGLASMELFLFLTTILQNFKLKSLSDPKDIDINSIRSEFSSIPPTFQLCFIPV
Caspase-1 (Homo sapiens), sequence (P29466 whole entry, looked up): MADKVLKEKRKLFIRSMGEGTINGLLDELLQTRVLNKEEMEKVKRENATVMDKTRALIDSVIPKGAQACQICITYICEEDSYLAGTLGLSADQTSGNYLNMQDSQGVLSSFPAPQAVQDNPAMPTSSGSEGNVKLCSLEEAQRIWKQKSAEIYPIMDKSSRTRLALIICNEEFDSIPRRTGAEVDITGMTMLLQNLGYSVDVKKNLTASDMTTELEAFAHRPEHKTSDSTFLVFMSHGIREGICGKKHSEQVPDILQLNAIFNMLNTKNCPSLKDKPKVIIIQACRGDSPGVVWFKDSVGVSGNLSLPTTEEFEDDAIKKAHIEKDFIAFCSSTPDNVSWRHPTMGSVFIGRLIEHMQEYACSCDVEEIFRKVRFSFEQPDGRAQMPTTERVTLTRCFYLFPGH

One may read the AC50 as the midpoint of the concentration-response curve, whichever way the signal moves. In the case of `CCOP(=O)(SC(C)CC)N1CCSC1=O` (stereo not given), the AC50 in assay [1] was 6.44 µM (active); in assay [2], 3.88 µM (active); with rat CYP2C6, gene 293989, 5.01 µM (active); in assay [3], 8.56 µM (active).

`COc1cccc(C(=O)NN(C(=O)c2cc(C)cc(C)c2)C(C)(C)C)c1C`: the call in assay [4] was inactive. The figures for the AC50 in assay [1] and in assay [3] were 2.58 µM (active) and 0.651 µM (active), respectively.

Consider `CC(C)[C@H](C(=O)O[C@H](C#N)c1cccc(Oc2ccccc2)c1)c1ccc(Cl)cc1`, for which the AC50 in assay [1] is 8.22 µM (active). For the same molecule, in the assay with Caspase-1 (Homo sapiens), the call was inactive.

Take `CCOP(=O)(OCC)Oc1cc(C)nc(C(C)C)n1`: the AC50 in [1] was 10 µM (active).

Turning to `C=C(C)[C@H]1Cc2c(ccc3c2O[C@@H]2COc4cc(OC)c(OC)cc4[C@@H]2C3=O)O1`, the outcome in assay [5] is “inactive”; in the assay on rat CYP2B1, gene 24300, “inactive”. In addition, the figures for the AC50 in assay [1], in assay [2] and in assay [3] were 0.434 µM (active), 5.05 µM (active) and 2.88 µM (active), respectively.

Consider `COc1ccc(C(=CC(=O)N2CCOCC2)c2ccc(Cl)cc2)cc1OC`, for which the half-maximal activity concentration (AC50) is 7.59 µM (active) in assay [1]; 3.98 µM (active) with rat CYP2C6, gene 293989; 6.54 µM (active) in [3].

Take `CC(C1CC1)C(O)(Cn1cncn1)c1ccc(Cl)cc1` (stereo not given): the AC50 in assay [4] is 54.7 nM (active) and 47.4 nM (active); in [5], 4.56 µM (active); in assay [1] it was 0.111 µM (active); with rat CYP2B1, gene 24300 it was 401 nM (active) and 1.61 µM (active); in [2] it was 1.69 µM (active); in [6], 3.71 µM (active). In addition, the half-maximal activity concentration (AC50) in [3] is 0.771 µM (active).

With `CNC(=O)Oc1cccc2c1OC(C)(C)O2`, the AC50 in assay [7] is 1.36 µM (active).

In the case of `CC1(C(=O)Nc2ccc(O)c(Cl)c2Cl)CCCCC1`, the half-maximal activity concentration (AC50) was 2.58 µM (active) in assay [4], 6.6 µM (active) in assay [1] and 3.42 µM (active) in [3].

As to `CC(C)N(C(=O)SCC(Cl)=C(Cl)Cl)C(C)C`, the molecule was called inactive with rat CYP2B1, gene 24300.

`CCc1cccc(CC)c1N(COC)C(=O)CCl`: the concentration at half-maximal activity (AC50) in [1] is 6.1 µM (active); with rat CYP2B1, gene 24300, 3.44 µM (active). The result in [8] was inactive.

For `CNC(=O)ON=C(C)SC`, in [7], the AC50 was 25 µM (active).

Regarding `CCOP(=S)(OCC)OC(Cl)C(Cl)(Cl)Cl` (stereo not given), the concentration at half-maximal activity (AC50) in assay [4] is 10 µM (active); in assay [7] it was 8.21 µM (active).

In the case of `CON=C(C(=O)OC)c1ccccc1CON=C(C)c1cccc(C(F)(F)F)c1`, the concentration at half-maximal activity (AC50) in assay [1] was 2.26 µM (active).

For `CC[C@H](C)[C@H]1O[C@]2(C=C[C@@H]1C)C[C@@H]1C[C@@H](C/C=C(\C)[C@@H](O[C@H]3C[C@H](OC)[C@@H](O[C@H]4C[C@H](OC)[C@@H](NC)[C@H](C)O4)[C@H](C)O3)[C@@H](C)/C=C/C=C3\CO[C@@H]4[C@H](O)C(C)=C[C@@H](C(=O)O1)[C@]34O)O2`, the AC50 in assay [1] was 10 µM (active); in assay [3] it was 8.11 µM (active); in assay [9], 14.6 µM (active).

The values are drawn from PubChem BioAssay (EPA / NIEHS).
